According to PubChem BioAssay AID1963319 (National Center for Advancing Translational Sciences (NCATS), 2024):
The whole screen tested about 1,300 compounds, of which about 120 (9.2%) were called active. Roughly 35% stayed inconclusive and do not appear here. Calls come from the whole dose curve; as a rule, active = well fitted activation curve with a large enough effect; inconclusive = small, poorly fitted or top-dose-only effect; inactive = flat fitted curve, though single readings scatter. Not all results are given here.

target: Luciferin 4-monooxygenase (Photinus pyralis) (UniProt P08659); assay: Firefly luciferase (FLuc-C-HiBiT) SDR gain of signal screen - plus ATP; conditions: purified FLuc-C-HiBiT + ATP, HiBiT complementation luminescence; series mostly up to 32.7 µM;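 note: signal reports ligand binding via conformational change of the enzyme rather than luciferase catalysis; nearly all actives have a fitted effect of over 55% in size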
Sequence (P08659 whole entry, looked up): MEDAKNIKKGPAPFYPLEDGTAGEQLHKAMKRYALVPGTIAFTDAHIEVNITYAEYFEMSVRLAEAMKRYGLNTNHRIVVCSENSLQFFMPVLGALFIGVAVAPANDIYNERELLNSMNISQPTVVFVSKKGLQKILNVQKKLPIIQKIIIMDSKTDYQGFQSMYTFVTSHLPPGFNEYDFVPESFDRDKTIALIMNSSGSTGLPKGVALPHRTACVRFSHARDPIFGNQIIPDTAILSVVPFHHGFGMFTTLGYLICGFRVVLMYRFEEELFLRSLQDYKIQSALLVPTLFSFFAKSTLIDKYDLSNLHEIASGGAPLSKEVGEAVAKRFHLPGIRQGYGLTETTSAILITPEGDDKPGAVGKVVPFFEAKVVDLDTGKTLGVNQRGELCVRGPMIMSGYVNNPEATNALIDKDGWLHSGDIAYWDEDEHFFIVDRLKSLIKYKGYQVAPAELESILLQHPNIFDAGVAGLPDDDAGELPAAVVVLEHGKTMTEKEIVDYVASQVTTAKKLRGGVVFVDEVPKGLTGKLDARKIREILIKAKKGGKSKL
Source text: PI: James Inglese Ph.D. National Center for Advancing Translational Sciences (NCATS), National Institute of Health (NIH), Maryland Discovery and optimization of novel protein-binding ligands underlies many of the methods and applications of biology, drug discovery, clinical diagnostics, and environmental toxicology. Assays for detecting the interaction of, for example, a molecule with a macromolecular target also referred to here as the target of interest (TOI) is dependent on a compatible output technology. Depending on the nature and knowledge surrounding the TOI, whether a receptor, enzyme, regulatory subunit or scaffold, or a sequence-defined nucleic acid folded into a complex tertiary structure, assay strategies can vary widely. Here we exploit ligand-biased changes in the structural dynamics of the target protein to control reporter alpha complementation allowing a non-competitive, non-functional, non-separation measure of ligand-target interaction. […] Using a chemical library of >1,200 compounds enriched for scaffolds known to be associated with the inhibition of firefly luciferase (FLuc) activity (PubChem AIDs 2309) we first illustrate and compare the Structural Dynamics Response (SDR) assay vs. the standard functional FLuc enzyme assay (2). Secondly, we show the specificity and sensitivity of the SDR for the Abelson tyrosine kinase (ABL1) compared to the serine/threonine protein kinase A, using an enriched chemical library of 128 compounds selected, in part, for activity annotated with ABL1 kinase activity using the Pharos database (3). References: (1) A. S. Dixon et al., NanoLuc Complementation Reporter Optimized for Accurate Measurement of Protein Interactions in Cells. ACS Chem Biol 11, 400-408 (2016). […] Chemistry & Biology, 19, 1060 - 1072 (2012). (3) K. J. Kelleher et al., Pharos 2023: an integrated resource for the understudied human proteome. Nucleic Acids Res 51, D1405-D1416 (2023).
1. Reagent. Dispense 4 uL FLuc-C-HiBiT enzyme-buffer solution per well at a final enzyme concentration of 10 nM with or without 10 uM ATP into columns 2-48 of white, solid bottom medium bind 1536-well plates (Greiner Bio-One) by BioRaptr 2. Dispense respective buffer without enzyme at 4 uL/well in column 1 of assay plates. 2. Compounds. Library compounds and PTC124 control added at 23 nL per well, transfer by Pin Tool. 3. Incubation. Incubate enzyme and compounds at room temperature for >30 min, protect from light. 4. Reagent. (SDR assay) Add 3 uL/well of Nano-Glo HiBiT reagent (Promega) to assay plates for SDR assay with ATP. 5. Incubation. Incubate enzyme and substrate or detection reagent at room temperature for 5-10 min, protect from light. 6. Detector. HiBiT SDR assay measured using CCD-based camera (ViewLux) with settings as follows: Exposure, 1 sec; Gain, High; Speed, Slow; Binning, 2X. REFERENCES: Inglese J, Shamu CE and Guy RK, Reporting data from high throughput screening of small molecule libraries, Nature Chemical Biology, 2007, 3(8): 438-441. doi.org/10.1038/nchembio0807-438.
Potency is the fitted concentration of half-maximal effect.

Potency, inactive:
CC(=O)Oc1ccccc1C(=O)Nc1ccc(-c2nc3ccc(C)cc3s2)cc1, Cc1cc(C)n(CCC(=O)N2CCC(Cc3noc(C4CC4)n3)C2)n1 (centres undefined), COc1ccc(-c2nc3ccccc3s2)cc1NC(=O)COc1ccccc1C, Cc1cccc(-c2cccc(NC(=O)C3CCCN(C(=O)CC(F)(F)F)C3)c2)c1 (centres undefined), CC(C)C(=O)Nc1cc(-c2nc3ccccc3s2)ccc1Cl, Cc1ccc(-c2nc(C(=O)N(C)Cc3ccccc3)no2)cc1, OCc1cccc(-c2cc3c(cn2)CN(Cc2ccccc2)CCN3)c1, COc1cc(F)ccc1-c1ccc(COc2ccc3c(cnn3CCC(=O)O)c2)cc1, O=C(COc1ccc(Cl)cc1)Nc1ccc(-c2nc3cc(Cl)ccc3o2)c(O)c1, O=C(NC1CCN(c2cc(-c3ccc(F)cc3)[nH]n2)C1)c1cc2ccccc2[nH]1 (centres undefined), O=C(CSc1ccc(F)cc1)Nc1ccccc1-c1nc2ccccc2s1, OC1(CN2CCCCC2)CCN(c2nc3ccccc3s2)C1 (centres undefined), CNc1nc(C(=O)NCc2ccc3[nH]c(-c4ccc(F)cc4)c(C)c3c2)cs1, COc1ccccc1OC1(C(=O)O)CCN(c2ncnc3nc[nH]c23)CC1, CC(=O)c1nn(-c2ccc(OC(F)(F)F)cc2)nc1Nc1ccccc1, Cc1ccc2cc(CN3CCN(CC(N)=O)CC3)c(-c3cccs3)nc2c1, CCc1cccc(NC(=O)c2cc(-c3ccccc3)n[nH]2)c1, O=C(Nc1ccccc1)c1nc2c(o1)CCN(Cc1cccc(Cl)c1)CC2, Cc1nn(-c2ccc(C(C)C)cc2)c(C)c1[C@@H]1C=C[C@@H](NC(=S)NCC(C)C)C1, CN1c2cc(C(=O)Nc3ccccc3)ccc2C(=O)N2CCCCCC21 (centres undefined), COc1cccc(-c2nc3ccc(-c4ccc5c(c4)OCO5)cc3o2)c1OC, CC(=O)c1ccc(NC(=O)CSc2nnc(NC(=O)Nc3ccccc3)s2)cc1, Cc1ccc(Cl)cc1-n1ncc2c(N3CCC(C(N)=O)CC3)ncnc21, COc1ccc(CC(=O)Nc2ccc(-c3nc4ccccc4s3)c(C)c2)cc1, Cc1ccc(C(=O)Nc2ccc(-c3nc4ccccc4s3)c(O)c2)cc1, Fc1ccc(Nc2nc(-c3ccccc3F)no2)cc1, CN1CCN(C[C@@H]2CN(C(=O)CCCc3ccccc3)C[C@@H]2CO)CC1, Cc1nn(-c2ccc(C(C)C)cc2)c(C)c1[C@@H]1C=C[C@@H](NC(=O)CC2(CC(=O)O)CCCC2)C1, O=C(/C=C/c1ccccc1)Nc1cc(-c2nc3cc(Cl)ccc3o2)ccc1Cl, C[S+](=O)([O-])CCn1ncc2cc(OCc3cccc(-c4ccccc4)c3)ccc21, CC(=O)Nc1ccc(NC(=O)CCCc2nc(-c3ccc(C(C)(C)C)cc3)no2)cc1, Cc1nn(-c2ccc(C(C)(C)C)cc2)c(C)c1[C@@H]1C=C[C@@H](NC(=O)c2ccco2)C1, Oc1cccc(-c2cc3c(cn2)CN(Cc2cccnc2)CCN3)c1, Cc1nn(-c2ccc(C(C)C)cc2)c(C)c1[C@@H]1C=C[C@@H](NC(=O)Nc2ccccc2)C1, Oc1ccc(-c2nc(C3CC3)nc3c2CCN(Cc2cccc(F)c2)CC3)cc1, Cc1ccc(Nc2c(-c3ccc(N(C)C)cc3)nc3nc[nH]n23)cc1, OCCN1CCN(c2nc(N3CCCCC3)c3cnn(-c4ccc(Cl)cc4)c3n2)CC1, COc1ccc(-c2cc(N3CCCC(NC(=O)c4ccsc4)C3)n[nH]2)cc1 (centres undefined), Cc1ccc(-c2nnc(SCc3ccccc3C)o2)cc1, Cc1cccc(C(=O)Nc2ccc(-c3nc4ccccc4s3)c(C)c2)c1

Potency, active:
CCOC(=O)C1CCN(C(=O)c2cccc3c2CCN3C(=O)Nc2ccccc2)CC1 3.13 µM, OCC1CCCN(c2ncnc3c2cnn3-c2ccccc2)C1 (centres undefined) 0.785 µM, CCNC(=O)C1C(c2cccc(NC(=O)c3ccc(OC)cc3)c2)OC(=O)N1Cc1ccc(C)cc1 (centres undefined) 3.94 µM, COc1ccc(C(=O)Nc2onc3c2CCCC3)cc1 3.94 µM
